This is a sample that favours compounds with a hit; in the whole collection about 1% have one here.
VCAM1 TNFa inh: reduces TNF alpha induced VCAM1 expression in HUVEC. HUVEC TNFa-induced VCAM-1 immunofluorescence, high-content imaging. inhibition, % at 2 µM. 95,000 compounds, 0.48% hits. AID 802;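 active = inhibition above the batch mean plus 3 SD, with images confirmed as a hit by eye, cut at about 37% in these data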;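 note: 0% = TNF-stimulated DMSO wells and 100% = unstimulated control wells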
cytoskel mod: cytoskeleton assembly modification; HUVEC TNFa F-actin phalloidin imaging, high content; inhibition, % at 2 µM; 91,000 compounds, 0.18% hits; AID 836;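 active = inhibition above the batch mean plus 3 SD and confirmed as a hit by visual image inspection, cut at about 30% in these data, passing the limit was not always enough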
E-sel TNF inh: blocks E-selectin expression induced by TNF alpha; AID 1246; inhibition, % at 2 µM; HUVEC TNFa-induced E-selectin immunofluorescence, high content; 120,000 compounds, 0.71% hits;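 active = inhibition above the batch mean plus 3 SD, and confirmed as a hit on visual image review, cut at about 43% in these data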;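 note: 0% = TNF-stimulated DMSO wells and 100% = unstimulated control wells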
HUVEC tox TNFa: HUVEC cytotoxicity counter-screen, TNF alpha stimulated | HUVEC TNFalpha-stimulated, Hoechst cell count, imaging | cell count reduction, % at 2 µM | 93,000 compounds, 0.17% hits | AID 848;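 active = cell count reduction exceeding the screen mean by over 5 SD, scaled to untreated wells per plate, cut at about 78% in these data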;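 note: cells counted after 24 h of TNF alpha exposure following the 1 h pretreatment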
Active calls of the source: *; . = not tested or not shown.

SMILES	VCAM1 TNFa inh	cytoskel mod	E-sel TNF inh	HUVEC tox TNFa
CCNC(=S)N1CCCC(C(N)=O)C1 (centres undefined)	.	.	16	.
O=C(Cc1ccccc1)NCCC1=CCCCC1	.	.	-5	.
Cc1ccc(-c2nn(-c3ccccc3)cc2C=C2C(=O)CC(C)(C)CC2=O)cc1	8	1	-30	-4
Cc1ccc(O)c(NC(=O)CCC2CCCCC2)c1	79*	-16	25	26
CCOC(=O)c1oc2ccccc2c1NC(=O)Cc1cccs1	83*	-45	.	75
C/C=C/Cn1c(N2CCCCCC2)nc2c1c(=O)[nH]c(=O)n2C	-9	13	74*	3
Cc1ccc(S(=O)(=O)NCC(c2ccco2)N2CCOCC2)cc1 (centres undefined)	.	.	16	.
CCn1cnc2scc(-c3ccccc3)c2c1=O	-9	-7	-21	-10
O=C(c1cccc(F)c1)N1CCN(S(=O)(=O)c2ccc(C(F)(F)F)cc2)CC1	15	21	83*	-8
CCC(=O)N1CCc2cc(Br)cc(S(=O)(=O)NCc3ccco3)c21	.	.	79*	.
Cc1nnc(SCC(=O)c2ccc(Cl)cc2)s1	.	.	-7	.
CCc1n[nH]c(=S)n1/N=C/c1ccc2c(c1)OCO2	8	-8	-29	-19
COC(=O)c1cc2oc(C)cc2n1CC(=O)N1CCCc2ccccc21	0	18	71*	-23
COC(=O)c1cc(COC(=O)c2ccc(OC)c(S(=O)(=O)N3CCCC3)c2)oc1C	64	-54	.	96*
CO/N=C/C(=N\Nc1ccc(C)cc1)C(=O)c1ccc(OC)cc1	40*	-19	6	24
CCN(CC)CCNC(=O)CS(=O)Cc1nc(-c2ccccc2Cl)oc1C (centres undefined)	-13	-9	71*	-5
COC(=O)C1=C(C)OC(N)=C(C#N)C1c1ccco1 (centres undefined)	19	-1	-8	0
CCOC(=O)C1CCCN(c2ncnc3c2cnn3-c2ccc(Cl)cc2)C1 (centres undefined)	-40	.	63*	-1
Cc1cc(C)n(-c2nc(-c3cccc(Cl)c3)cs2)n1	90*	-28	.	86*
Cc1ccc(OCC(O)CNS(=O)(=O)c2ccccc2C(=O)N2CCCCC2)cc1 (centres undefined)	22	44*	3	48
CCOC(=O)c1cnc2ccc(C)cc2c1Nc1ccc(N2CCOCC2)cc1	-18	-11	100*	5
CC(=O)c1c(C(C)=O)c(C)n(NC(=O)c2cccnc2)c1C	12	-3	.	-27
CCN(C(=O)COC(=O)c1ccc2[nH]c3c(c2c1)CCCC3)C1CCS(=O)(=O)C1 (centres undefined)	.	.	-13	.
CN(C)c1ccc(NC(=S)NC(=O)/C=C/c2ccc(Cl)cc2)cc1	-2	-13	87*	-8
CCC(C)/C(C)=N/NC(=O)c1cn(-c2ccccc2)nc1-c1ccccc1 (centres undefined)	.	.	11	.
SMILES	VCAM1 TNFa inh	cytoskel mod	E-sel TNF inh	HUVEC tox TNFa
Cc1ccc(CSc2nc3ccccc3cc2C=O)cc1	95*	-31	-16	56
N#Cc1ccccc1CSc1ccc(-c2nc3ccccc3[nH]2)cn1	-5	-28	-13	-1
CCOC(=O)c1sc2nc(CSc3nc4ccccc4n3CC)[nH]c(=O)c2c1C	-10	-26	77*	-4
O=C1Cn2c(nc3ccccc32)N1c1cccc(C(F)(F)F)c1	10	-7	9	3
CC(=O)Nc1nc(-c2ccc3c(c2)CCN3S(C)(=O)=O)cs1	.	.	11	.
COc1ccc(CCC(C)Nc2cccc(F)c2)cc1 (centres undefined)	25	3	6	-8
CCn1c(SCC(=O)NCC2CCCO2)nc2c(c1=O)SC(C)C2 (centres undefined)	.	.	92*	.
CC(C)CC(CO)N1CCN(C(=O)c2cccc(C(F)(F)F)c2)CCC1=O (centres undefined)	.	.	-21	.
O=C(CN1CCSCC1)N1CCc2[nH]c3ccc(Br)cc3c2C1	61*	-18	5	4
Cc1ccc(S(=O)(=O)NNC(=O)c2sccc2-n2cccc2)cc1	9	-19	62*	-6
CCCCOCCCNC(=O)c1cccs1	90*	36	5	-77
O=C(COc1ccc(C(=O)c2ccccc2)cc1)NCC(=O)Nc1ccccc1Br	.	.	14	.
COc1cc(/C=C/C(=O)N2CCN(CC(O)COc3ccccc3)CC2)cc(OC)c1OC (centres undefined)	2	33	66*	-23
CCCCOC(=O)C1[C@H]2C(=O)N(CCc3ccccc3)C[C@]23C=C[C@H]1O3 (some centres undefined)	18	-10	.	-12
COC(=O)c1sccc1NC(=O)c1ccc(C)s1	30	2	-41	-16
Cc1c(C(=O)Nc2ccncc2)oc2ccccc12	2	3	31	-17
O=c1c2ccccc2nc(/C=C/c2ccc([N+](=O)[O-])o2)n1CCCO	58*	1	-64	10
Cc1ccc(SCCC(=O)Nc2ccccc2C(=O)NC(C)C)cc1	.	.	67*	.
COc1cccc(C(=O)N/N=C/c2ccc(OC3CSC3)cc2)c1	.	-135	10	94*
O=S(=O)(NCC(c1ccco1)N1CCN(c2ccccc2)CC1)c1ccc(F)cc1 (centres undefined)	.	.	69*	.
Cc1ccc(OCC(=O)N2CCCC(CCC(=O)N(C)CCc3ccccn3)C2)cc1 (centres undefined)	.	.	12	.
CC(C)c1ccc(/C=C(\c2nc3ccccc3[nH]2)S(=O)(=O)c2ccccc2)cc1	.	.	24	.
O=C(Cn1c(=O)n(-c2ccc(F)cc2)c(=O)c2sccc21)NC1CCCCC1	.	.	3	.
NC(=O)CNC(=O)[C@@H]1CC2(CC(c3ccccc3)=NO2)CN1C(=O)c1ccc(Br)cc1 (some centres undefined)	8	-2	-30	0
CCCC(=O)C1=C(O)C(C(=O)OC)C(C)(C)CC1=Nc1ccc(OC)cc1 (centres undefined)	.	.	-15	.
SMILES	VCAM1 TNFa inh	cytoskel mod	E-sel TNF inh	HUVEC tox TNFa
COC(=O)CCS(=O)(=O)c1nc(-c2ccccc2)cc(C(F)(F)F)n1	33	-6	30	-1
CC(C)(C)NC(=O)CN(C(=O)Cn1nnc(-c2ccc(Cl)cc2)n1)C1CCN(Cc2ccccc2)CC1	0	5	-2	-10
CCOc1ccc(NC(=S)N(CCN2CCOCC2)Cc2cc3cc4c(cc3[nH]c2=O)OCCO4)cc1	.	.	5	.
CCCc1nnc(SCC(=O)O)n1/N=C/c1ccc2c(c1)OCO2	48*	.	-6	49
COc1ccc(N2C(=O)CCC2(C#N)c2ccc(Br)cc2)cc1 (centres undefined)	9	-12	100*	-9
Cc1cc(-n2nnc3ccccc32)nc2ccccc12	12	-16	13	1
Cc1c(C)c2ccc(OS(C)(=O)=O)c(C)c2oc1=O	.	.	-4	.
COc1ccc(NC(=O)N2CCn3c2nc2ccccc23)cc1	58*	-38	-4	6
CCC(=O)Nc1sc2c(c1C#N)CC(C)(C)NC2(C)C	5	-27	.	23
CC1(C)Cc2c(sc(NC(=O)C(C)(C)C)c2C#N)C(C)(C)N1	-13	76*	-20	89*
Cc1nnc(SCC(=O)Nc2ccc3c(c2)OCCO3)n1N	1	-11	12	-17
N=C1C(c2nc3ccccc3s2)=C(O)CN1Cc1ccco1	96*	-8	.	-5
Nc1sccc1C(=O)c1ccc(Cl)cc1	92*	30	-2	-62
O=C(Nc1cc(S(=O)(=O)N2CCCCC2)ccc1O)c1ccccc1NS(=O)(=O)c1ccc(F)c(F)c1	.	.	-41	.
O=Cc1cc2ccccc2nc1SCc1ccc(Cl)cc1	66*	-41	25	34
